# Laboratory results from PubChem BioAssay (NCATS).
# Some of the results follow. Results filed as inconclusive are left out. Active and inactive are the calls of the source. The call rests on the fitted dose curve; in most records, active means well fitted curve in the direction sought with a large enough effect; inconclusive means small, poorly fitted or top-dose-only effect, or another doubt; inactive means no such curve, though single readings can be large; an effect the other way counts as inactive or inconclusive.
# System: not listed separately
# Assay: qHTS for small molecule inhibitors of Yes1 kinase: Counter Assay (AID 686950);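 further: no kinase present so only ADP-Glo detection of a fixed ADP amount is tested; luminescence from ADP-Glo reporting ADP in a fixed ATP and ADP mixture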
# Details: series mostly up to 76.9 µM
# Outline: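 Enzyme-free ADP-Glo interference check: compounds were preincubated 20 min in buffer, then an ATP/ADP mix (0.08 mM ATP, 0.02 mM ADP final) was added for 60 min at room temperature before two-step ADP-Glo luminescence detection.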
row,Compound,outcome
1,Cc1cccc(Oc2nccc(-c3c(-c4ccc(F)cc4)ncn3C3CCNCC3)n2)c1C,inactive
2,CCOc1ccc2c(-c3ccnc(Nc4cc(OC)cc(C(F)(F)F)c4)n3)cnn2n1,inactive
3,CCCN1CCCC(c2ccc(Nc3nc(Nc4cc(F)ccc4C(N)=O)c4cc[nH]c4n3)c(OC)c2)C1 (centres undefined),inactive
4,NS(=O)(=O)c1ccc(N=Nc2c(=O)[nH]c3ccc4[nH]cccc4c23)cc1,inactive
5,CC(C)(C)c1ccc(Oc2nccc(-c3c(-c4ccc(F)cc4)ncn3C3CCNCC3)n2)cc1,inactive
6,COc1cccc(-n2ncc3c(NN=Cc4ccc(C)cc4)ncnc32)c1,inactive
7,Cc1cccc(Nc2ncc(-c3ccccc3)o2)c1,inactive
8,Cc1ccc(C(=O)NC2CCC2)cc1-c1ccc(C(=O)NCC2CC2)cc1,inactive
9,O=C1NC(=O)C(c2cccc([N+](=O)[O-])c2)=C1Nc1cc(Cl)c(O)c(Cl)c1,inactive
10,COc1ccc(C2=C(N3CCc4ccccc43)C(=O)NC2=O)cc1,inactive
11,CCS(=O)(=O)c1ccc(OC)c(Nc2ncc(-c3ccccc3Cl)o2)c1,inactive
12,COc1cc2c(cc1Nc1nc(Nc3ccsc3C(N)=O)c3cc[nH]c3n1)N(C(=O)CN(C)C)CCC2(C)C,inactive
13,CC(=Nc1ccc(S(N)(=O)=O)cc1)c1c(O)[nH]c2ccccc12,inactive

# Target: Phosphoglycerate kinase, glycosomal (Trypanosoma brucei brucei) (UniProt P07378)
# Sequence (P07378 whole entry, looked up): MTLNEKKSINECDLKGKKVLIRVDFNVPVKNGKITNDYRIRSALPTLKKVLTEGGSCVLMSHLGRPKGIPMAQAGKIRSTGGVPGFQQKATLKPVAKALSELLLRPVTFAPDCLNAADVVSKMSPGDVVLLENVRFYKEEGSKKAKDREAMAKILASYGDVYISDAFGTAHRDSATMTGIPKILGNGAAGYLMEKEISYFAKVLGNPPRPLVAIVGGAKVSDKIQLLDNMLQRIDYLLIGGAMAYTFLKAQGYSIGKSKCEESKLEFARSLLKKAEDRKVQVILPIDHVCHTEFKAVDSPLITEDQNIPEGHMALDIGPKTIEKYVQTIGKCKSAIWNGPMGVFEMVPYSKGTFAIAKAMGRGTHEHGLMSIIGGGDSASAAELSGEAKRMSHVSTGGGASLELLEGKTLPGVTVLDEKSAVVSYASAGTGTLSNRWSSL
# Assay: qHTS for inhibitors of Phosphogylcerate Kinase: Hit Validation Screen (AID 686980); further: potency means the concentration at half of the fitted maximal effect; nearly all actives have a fitted effect of over 65% in size
# Details: TbPGK coupled GAPDH assay, Kinase-Glo luminescence
# Outline: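 Luminescent ATP detection (Kinase-Glo Plus) follows a 60-minute room-temperature incubation, with wells lacking PGK as controls. Buffer: 100 mM TEA (pH 7.6), 5 mM MgCl2, 0.01% Tween-20. Coupling enzyme GAPDH (100 nM final) supplies unstable 1,3-BPG in-well.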
row,Compound,Potency
1,O=C(CSc1nc2ccccc2c(=O)[nH]1)Nc1nc(-c2ccc(Br)cc2)cs1,4.11 µM (active)
2,C=CCn1c(C)cc(C2=NNC(=NCC)SC2)c1C,11.6 µM (active)
3,O=C1/C(=C/c2cccs2)CCc2ccccc21,14.6 µM (active)
4,Cc1ccc(C(=O)O)cc1-c1ccc(/C=C2\SC(=O)N(CC(=O)Nc3ccc4c(c3)OCO4)C2=O)o1,8.19 µM (active)
5,O=C(Oc1ccc(-c2nc(-c3ccccn3)no2)cc1)c1ccccc1,16.3 µM (active)
6,Cc1nonc1C(=O)N/N=C/c1ccc(O)cc1,5.8 µM (active)
7,COc1ccc(Cl)cc1NC(=O)CCS(=O)(=O)c1ccc(Br)cc1,5.17 µM (active)
8,Cc1c(CC(=O)N2CCN(C(=O)C3COc4ccccc4O3)CC2)c(=O)oc2c(O)c(O)ccc12 (centres undefined),2.59 µM (active)
9,C=CC1=C(C(=O)O)N2C(=O)[C@@H](NC(=O)/C(=N/OCC(=O)O)c3csc(N)n3)[C@H]2SC1,0.116 µM (active)
10,Cc1ccnc(NC(=O)c2ccoc2C)c1,14.6 µM (active)
11,COCCCn1c(Cc2csc(Nc3cccc(Cl)c3)n2)nnc1SCC(=O)OC1CCCCC1,9.19 µM (active)

# Target: DNA polymerase iota (Homo sapiens) (UniProt Q9UNA4)
# Sequence (Q9UNA4 whole entry, looked up): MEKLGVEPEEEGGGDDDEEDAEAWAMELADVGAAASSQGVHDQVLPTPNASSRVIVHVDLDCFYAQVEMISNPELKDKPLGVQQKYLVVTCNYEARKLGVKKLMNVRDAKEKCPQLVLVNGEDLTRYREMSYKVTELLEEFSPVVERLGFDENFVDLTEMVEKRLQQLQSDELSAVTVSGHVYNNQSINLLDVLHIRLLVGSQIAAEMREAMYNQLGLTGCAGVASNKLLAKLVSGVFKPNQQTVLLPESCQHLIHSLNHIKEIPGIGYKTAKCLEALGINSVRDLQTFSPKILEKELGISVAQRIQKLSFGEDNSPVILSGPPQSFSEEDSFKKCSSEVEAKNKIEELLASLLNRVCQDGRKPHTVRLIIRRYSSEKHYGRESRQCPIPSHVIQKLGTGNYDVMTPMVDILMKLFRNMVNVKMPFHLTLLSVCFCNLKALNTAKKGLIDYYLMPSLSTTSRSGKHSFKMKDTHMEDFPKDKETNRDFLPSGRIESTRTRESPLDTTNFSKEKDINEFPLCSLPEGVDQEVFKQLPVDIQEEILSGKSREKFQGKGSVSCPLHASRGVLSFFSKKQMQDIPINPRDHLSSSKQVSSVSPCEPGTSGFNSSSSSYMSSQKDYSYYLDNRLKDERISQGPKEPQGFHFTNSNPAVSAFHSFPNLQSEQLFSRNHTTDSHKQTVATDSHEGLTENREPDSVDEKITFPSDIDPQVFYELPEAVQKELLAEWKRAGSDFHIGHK
# Assay: qHTS for Inhibitors of Polymerase Iota: Confirmatory Assay for Cherry-picked Compounds (AID 720496); further: potency means the concentration at half of the fitted maximal effect
# Details: Pol iota primer extension, TAMRA/BHQ fluorescence
# Outline: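 Read-out is TAMRA fluorescence (525 nm excitation, 598 nm emission) at 0 and 10 min. It reflects strand displacement from a BHQ-2-quenched template by 10 nM Pol iota, with 50 nM final substrate after 15 min compound preincubation.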
row,Compound,Potency
1,O=C(CSc1nc2ccccc2c(=O)[nH]1)Nc1nc(-c2ccc(Br)cc2)cs1,21.2 µM (active)
2,Cc1ccc(C(=O)O)cc1-c1ccc(/C=C2\SC(=O)N(CC(=O)Nc3ccc4c(c3)OCO4)C2=O)o1,7.52 µM (active)
3,COc1ccc(Cl)cc1NC(=O)CCS(=O)(=O)c1ccc(Br)cc1,18.9 µM (active)
4,Cc1c(CC(=O)N2CCN(C(=O)C3COc4ccccc4O3)CC2)c(=O)oc2c(O)c(O)ccc12 (centres undefined),15 µM (active)
5,C=CC1=C(C(=O)O)N2C(=O)[C@@H](NC(=O)/C(=N/OCC(=O)O)c3csc(N)n3)[C@H]2SC1,2.67 µM (active)

# Target: DNA polymerase eta (Homo sapiens) (UniProt Q9Y253)
# Sequence (Q9Y253 whole entry, looked up): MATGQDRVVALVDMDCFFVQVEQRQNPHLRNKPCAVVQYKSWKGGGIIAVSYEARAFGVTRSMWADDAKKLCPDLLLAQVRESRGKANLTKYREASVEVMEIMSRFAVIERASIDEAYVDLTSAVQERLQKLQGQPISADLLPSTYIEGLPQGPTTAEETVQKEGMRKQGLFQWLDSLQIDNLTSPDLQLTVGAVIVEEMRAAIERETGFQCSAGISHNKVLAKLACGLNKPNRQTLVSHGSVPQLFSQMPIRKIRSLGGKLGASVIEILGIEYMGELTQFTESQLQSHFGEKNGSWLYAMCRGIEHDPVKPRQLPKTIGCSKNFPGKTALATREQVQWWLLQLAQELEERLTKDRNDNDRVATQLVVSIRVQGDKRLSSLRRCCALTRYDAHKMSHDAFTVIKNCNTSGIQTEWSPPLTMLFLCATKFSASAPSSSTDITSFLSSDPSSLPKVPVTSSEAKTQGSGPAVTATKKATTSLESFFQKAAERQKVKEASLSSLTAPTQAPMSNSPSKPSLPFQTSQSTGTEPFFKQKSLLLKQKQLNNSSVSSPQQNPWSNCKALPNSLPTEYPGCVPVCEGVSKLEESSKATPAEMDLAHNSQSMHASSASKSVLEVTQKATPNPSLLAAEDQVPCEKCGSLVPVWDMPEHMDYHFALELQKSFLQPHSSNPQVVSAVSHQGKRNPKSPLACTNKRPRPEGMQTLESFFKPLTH
# Assay: qHTS for Inhibitors of Polymerase Eta: Confirmatory Assay for Cherry-picked Compounds (AID 720502); further: potency means the concentration at half of the fitted maximal effect
# Details: Pol eta primer extension, TAMRA/BHQ fluorescence, 10 min
# Outline: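 Enzyme at 10 nM is mixed with pin-transferred compound and left 15 min at room temperature. Substrate (50 nM final) is then added, and plates are read at 0 min and after 10 min.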
row,Compound,Potency
1,O=C(CSc1nc2ccccc2c(=O)[nH]1)Nc1nc(-c2ccc(Br)cc2)cs1,75.7 µM (active)
2,Cc1ccc(C(=O)O)cc1-c1ccc(/C=C2\SC(=O)N(CC(=O)Nc3ccc4c(c3)OCO4)C2=O)o1,19 µM (active)
3,COc1ccc(Cl)cc1NC(=O)CCS(=O)(=O)c1ccc(Br)cc1,16.9 µM (active)
4,Cc1c(CC(=O)N2CCN(C(=O)C3COc4ccccc4O3)CC2)c(=O)oc2c(O)c(O)ccc12 (centres undefined),7.57 µM (active)
5,C=CC1=C(C(=O)O)N2C(=O)[C@@H](NC(=O)/C(=N/OCC(=O)O)c3csc(N)n3)[C@H]2SC1,3.38 µM (active)
